Screening data (PubChem BioAssay)
BLM inh: Bloom syndrome helicase (human) inhibition; P54132; recombinant BLM DNA unwinding, fluorescence dequenching; Potency, µM (titrated, usually from 56.1 µM), for the others: at the top dose activity change, negative = inhibition, actives largely listed as inhibitors; 350,000 compounds, 0.2% hits; AID 2528;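 note: potency is the fitted concentration of half-maximal effect; plate controls were vehicle for no effect and no enzyme for full effect; nearly all actives have a fitted effect of over 35% in size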
PI5P4K alpha inh: inhibitors of human PI5P4K alpha | PI5P4Kalpha enzyme, ADP-Glo luminescence, 60 min; hits give low values | 330,000 compounds, 1.2% hits | max response, % | P48426 | AID 652105; active = max response of -50% or lower; inconclusive = between -30% and -50%; inactive = -30% or higher; note: value at the top dose of about 77 µM
Target sequence (P48426 whole entry, looked up): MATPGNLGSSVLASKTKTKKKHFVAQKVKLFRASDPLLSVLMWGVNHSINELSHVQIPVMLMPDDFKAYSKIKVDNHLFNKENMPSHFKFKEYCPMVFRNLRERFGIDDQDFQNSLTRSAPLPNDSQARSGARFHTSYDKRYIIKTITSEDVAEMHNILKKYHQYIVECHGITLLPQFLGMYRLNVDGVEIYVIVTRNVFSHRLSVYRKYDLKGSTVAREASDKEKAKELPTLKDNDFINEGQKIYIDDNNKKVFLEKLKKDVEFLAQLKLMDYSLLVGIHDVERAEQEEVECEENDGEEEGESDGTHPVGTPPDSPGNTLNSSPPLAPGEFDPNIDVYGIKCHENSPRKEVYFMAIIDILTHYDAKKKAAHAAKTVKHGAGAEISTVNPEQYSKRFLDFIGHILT
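Quantitative HTS of the MLSMR library against PI5P4Kalpha with substrate. ATP added last at 5 microM final; room temperature, 60 minutes. Remaining ATP depleted, ADP converted and read as luminescence.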
WRN helicase inh: blocks human WRN helicase | Q14191 | WRN helicase unwinding, fluorescent forked duplex, kinetic | Potency, µM (highest dose often 114 µM), without a hit: at the top dose activity change, negative = inhibition, hits mostly inhibitors | 360,000 compounds, 0.46% hits | AID 651768; note: potency is the fitted concentration of half-maximal effect; nearly all actives have a fitted effect of over 55% in size
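Screening of the MLSMR collection measured strand separation of a quenched forked DNA duplex (100 nM) by 20 nM WRN with 2 mM ATP, all final. Compounds were preincubated with enzyme 15 min at room temperature.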
FEN1 inhibitor: blocks human flap endonuclease 1; P39748; Recombinant FEN1 flap cleavage, fluorescence, 15 min; Potency, µM (highest dose often 114 µM), inactives show top-dose activity change, negative = inhibition, most hits filed as inhibitors; 390,000 compounds, 0.35% hits; AID 588795; note: potency is the fitted concentration of half-maximal effect; nearly all actives have a fitted effect of over 65% in size
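Steps: FEN1 (10 nM) dispensed; compound added by pin tool; 15 min at room temperature; substrate added to 50 nM final; reads at 0 min and 15 min; data normalized and fitted (four-parameter Hill).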
APEX1 inh: blocks human APE1 abasic DNA cleavage; P27695; recombinant APE1, TAMRA/BHQ-2 abasic DNA cleavage fluorescence; Potency, µM (highest dose often 65.8 µM), for inactives: at the highest dose activity change, negative = inhibition, usual class: inhibitors; 350,000 compounds, 0.35% hits;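 note: potency is the fitted concentration of half-maximal effect; plate controls were vehicle for no effect and reference inhibitor for full effect; nearly all actives have a fitted effect of over 55% in size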
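Readout is kinetic fluorescence (ex 525, em 598 nm) from cleavage of 50 nM TAMRA/BHQ-2 THF abasic duplex by 0.75 nM APE1, compound added 15 min beforehand at RT.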
RECQ1 inh-1: blocks DNA unwinding by human RECQ1 | RECQ1 DNA unwinding, red fluorescence kinetic read | 240,000 compounds, 0.54% hits | P46063 | AID 2549 | Potency, µM (series often up to 57.3 µM), for the others: at the highest dose activity, negative = inhibition, usual class: inhibitors;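 note: potency is the fitted concentration of half-maximal effect; plate controls were vehicle for no effect and no enzyme for full effect; nearly all actives have a fitted effect of over 30% in size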
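50 nM RECQ1T1 preincubated 15 min with compound in Tris pH 8.0 buffer with MgCl2, DTT, Tween-20 and 2.5 ug/ml poly(dI-dC); started with 200 nM TAMRA/BHQ-2 forked duplex and 2 mM ATP. Unwinding read as fluorescence (525/598 nm), two reads 2 h apart.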
RECQ1 inh conf: confirmation of human RECQ1 helicase inhibitors; shares compounds with RECQ1 inh-1; RECQ1 helicase DNA unwinding, fluorescence; Potency, µM (doses to about 229 µM), without a hit: at the top dose activity change, negative = inhibition, most hits filed as inhibitors; 610 compounds, 28% hits; note: potency is the fitted concentration of half-maximal effect; nearly all actives have a fitted effect of over 45% in size
ADP FP counter: counter-screen for RECQ1 inhibitors: ADP displacement | AID 2711 | shares compounds with RECQ1 inh-1 | ADP fluorescence polarization displacement counterscreen | 530 compounds, 27% hits | Potency, µM (series often up to 228 µM), without a hit: at the highest dose activity change, negative = inhibition, actives largely listed as inhibitors; note: potency is the fitted concentration of half-maximal effect; nearly all actives have a fitted effect of over 45% in size
RECQ1 inh-2: RECQ1 helicase inhibition confirmed, round 2. shares compounds with RECQ1 inh-1. recombinant RECQ1 DNA unwinding, red fluorescence. Potency, µM (titrated, usually from 119 µM), for inactives: at the top dose activity, negative = inhibition, hits mostly inhibitors. 1,100 compounds, 15% hits; note: potency is the fitted concentration of half-maximal effect; nearly all actives have a fitted effect of over 50% in size
Numbers without * were called inactive; ! = not confirmed by another sample; [ ] = another dose, or the depositor's remark. Hits are enriched below; roughly 1.5% of the tested compounds scored in any of these assays. Unless noted, calls come from the whole dose curve; as a rule, active = well fitted curve in the direction sought with a large enough effect; inconclusive = small, poorly fitted or top-dose-only effect, or another doubt; inactive = no such curve, though single readings can be large; an effect the other way counts as inactive or inconclusive. Unless noted, % is set by controls: 0 for no effect and ±100 for the full control effect.

Screening O=C1CCCC(=O)N1c1ccc(F)cc1 returned BLM inh -2.3%, PI5P4K alpha inh -5.6, WRN helicase inh 10.0%, FEN1 inhibitor 2.8% and APEX1 inh 7.4%.
Cc1ccc(Nc2ccc(N)cc2S(=O)(=O)O)cc1 was read as BLM inh -10.5%, PI5P4K alpha inh -7.1, WRN helicase inh -30.0%, FEN1 inhibitor -25.7%, APEX1 inh inconclusive, RECQ1 inh-1 inconclusive and RECQ1 inh-2 -10.5%.
For Cc1c(CCOC(=O)c2ccc(N3CCOCC3)c([N+](=O)[O-])c2)sc[n+]1CC#N the results were BLM inh -0.9%, PI5P4K alpha inh 1.3, WRN helicase inh -9.4%, FEN1 inhibitor -18.8%, APEX1 inh 11.8%, RECQ1 inh-1 inconclusive and RECQ1 inh-2 inconclusive.
`CC(C)(C)n1ncc2c(=O)n(Cc3ccccc3F)cnc21` gave FEN1 inhibitor -6.5% and APEX1 inh -8.3%.
Screening Cc1ccc(/C=C/C(=O)c2ccc(N3CCOCC3)cc2)s1 returned BLM inh -5.8%, PI5P4K alpha inh -5.5, WRN helicase inh inconclusive, FEN1 inhibitor -0.8%, APEX1 inh -5.3%, RECQ1 inh-1 inconclusive and RECQ1 inh-2 -26.1%.
Screening CC(O)c1c(-c2ccccc2)nn(C)c1Cl (configuration not stated) returned BLM inh -0.6%, PI5P4K alpha inh -0.9, WRN helicase inh 3.9%, FEN1 inhibitor -3.6%, APEX1 inh 21.6%, RECQ1 inh-1 39.8µM* and RECQ1 inh-2 -8.5%.
O=C(O)c1cc(-c2ccco2)nc2ccc(Br)cc12 was read as BLM inh -12.5%, PI5P4K alpha inh -87.2*!, WRN helicase inh 10µM*!, FEN1 inhibitor 12.6µM*!, APEX1 inh 12.6µM*, RECQ1 inh-1 3.16µM*!, RECQ1 inh conf 44.7µM*, ADP FP counter inconclusive and RECQ1 inh-2 inconclusive.
Screening CCOc1ccc2oc(-c3ccccc3)c(C(=O)O)c2c1 returned BLM inh -0.8%, PI5P4K alpha inh -8.4, WRN helicase inh 0.3%[57.1 µM], FEN1 inhibitor 0.3%, APEX1 inh 7.9%, RECQ1 inh-1 inconclusive and RECQ1 inh-2 -6.8%.
For Cc1onc(-c2c(F)cccc2Cl)c1C(=O)OCC(=O)c1c[nH]c2ccccc12 the results were BLM inh -15.1%, PI5P4K alpha inh 3.2, WRN helicase inh -23.5%[57.1 µM], FEN1 inhibitor 3.9%, APEX1 inh inconclusive, RECQ1 inh-1 22.4µM* and RECQ1 inh-2 -25.1%.
Screening O=C(O)C(C(=O)/C=C/c1ccco1)=C1SCCS1 returned BLM inh -14.5%, PI5P4K alpha inh -62.3*, WRN helicase inh inconclusive, FEN1 inhibitor -34.6%, APEX1 inh 25.1µM*, RECQ1 inh-1 inconclusive and RECQ1 inh-2 inconclusive.
For CCCCN(CC)c1nc(C)nc2c1c(C)c(C)n2-c1c(C)cc(C)cc1C the results were BLM inh -9.9%, APEX1 inh -1.2% and RECQ1 inh-1 -5.5%.
Screening COc1cc2c(NC3CCN(C)CC3)nc(N3CCCN(C)CC3)nc2cc1OCCCCCC(N)=O returned FEN1 inhibitor 0.0%.
